In PubChem BioAssay (NCATS) one finds Potency and viability (% of DMSO) data, which are given here for 7 compounds.

The nature of experiment [1]: Quantitative High-Throughput drug screen in 47 multiple myeloma cell lines against the NCATS MIPE library collection: Karpas620_DSMZ cell viability assay (AID 1918959). Also: nearly all actives have a fitted effect of over 30% in size. Also: potency is read from the fitted curve at half-maximal effect. An outline of the steps:
(§1)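 Inhibition of cell viability is measured here. Each line was plated at 500 cells per well, treated with MIPE 4.0 drugs, kept 48 hours at 37C, then assayed for ATP content by CellTiter-Glo luminescence.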

Experiment [2] can be described thus: Quantitative High-Throughput drug screen in 47 multiple myeloma cell lines against the NCATS MIPE library collection: KHM11_PLB cell viability assay (AID 1918962). Also: nearly all actives have a fitted effect of over 35% in size. Also: potency is read from the fitted curve at half-maximal effect. An outline of the steps:
as §1

The nature of experiment [3]: Quantitative High-Throughput drug screen in 47 multiple myeloma cell lines against the NCATS MIPE library collection: JIM3_ECACC cell viability assay (AID 1918963; also: nearly all actives have a fitted effect of over 35% in size; also: potency is read from the fitted curve at half-maximal effect). In outline: as §1
Experiment [4] in a line: Quantitative High-Throughput drug screen in 47 multiple myeloma cell lines against the NCATS MIPE library collection: JIM1_ECACC cell viability assay (AID 1918964; also: potency is read from the fitted curve at half-maximal effect). An outline of the steps: (§2)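 CellTiter-Glo luminescence (ATP) after 48 h compound exposure, 37C/5% CO2; 500 cells/well; MIPE 4.0 approved/investigational drugs pinned in; DMSO = 100%, media only = 0% viability.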

The nature of experiment [5]: Quantitative High-Throughput drug screen in 47 multiple myeloma cell lines against the NCATS MIPE library collection: INA6_PLB cell viability assay (AID 1918965; also: nearly all actives have a fitted effect of over 55% in size; also: potency is read from the fitted curve at half-maximal effect). In outline: (§3)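 qHTS of the MIPE 4.0 collection: 500 myeloma cells/well, 48 h drug exposure at 37C in 5% CO2, then CellTiter-Glo for 5 min at room temperature before luminescence reading.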
A short description of experiment [6]: Quantitative High-Throughput drug screen in 47 multiple myeloma cell lines against the NCATS MIPE library collection: JJN3_DSMZ cell viability assay (AID 1918966; also: potency is read from the fitted curve at half-maximal effect; nearly all actives have a fitted effect of over 50% in size). An outline of the steps:
as §2

The nature of experiment [7]: Quantitative High-Throughput drug screen in 47 multiple myeloma cell lines against the NCATS MIPE library collection: H1112_PLB cell viability assay (AID 1918967; also: nearly all actives have a fitted effect of over 30% in size; also: potency is read from the fitted curve at half-maximal effect). In outline: as §2
Experiment [8] is described as follows: Quantitative High-Throughput drug screen in 47 multiple myeloma cell lines against the NCATS MIPE library collection: Karpas25_ECACC cell viability assay (AID 1918968; also: potency is read from the fitted curve at half-maximal effect; nearly all actives have a fitted effect of over 35% in size). An outline of the steps: as §2
Experiment [9] can be described thus: Quantitative High-Throughput drug screen in 47 multiple myeloma cell lines against the NCATS MIPE library collection: KMS27_JCRB cell viability assay (AID 1918970). Also: nearly all actives have a fitted effect of over 30% in size. Also: potency is read from the fitted curve at half-maximal effect. The conditions noted are these: KMS27 myeloma cells, CellTiter-Glo ATP viability, 48 h; viability (% of DMSO): at 45.8 µM (top of the series). In outline: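 CellTiter-Glo luminescence after 48 h drug exposure at 37 °C; 500 cells/well, 1536-well format, pin-tool compound addition; DMSO = 100%, media-only = 0% viability.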

Experiment [10] can be described thus: Quantitative High-Throughput drug screen in 47 multiple myeloma cell lines against the NCATS MIPE library collection: KMS12PE_JCRB cell viability assay (AID 1918972). Also: nearly all actives have a fitted effect of over 30% in size. Also: potency is read from the fitted curve at half-maximal effect. An outline of the steps: as §3
Experiment [11] can be described thus: Quantitative High-Throughput drug screen in 47 multiple myeloma cell lines against the NCATS MIPE library collection: KMS26_JCRB cell viability assay (AID 1918975). Also: potency is read from the fitted curve at half-maximal effect; nearly all actives have a fitted effect of over 45% in size. An outline of the steps:
as §3

Experiment [12] can be described thus: Quantitative High-Throughput drug screen in 47 multiple myeloma cell lines against the NCATS MIPE library collection: NCIH929_DSMZ cell viability assay (AID 1918978). Also: nearly all actives have a fitted effect of over 35% in size. Also: potency is read from the fitted curve at half-maximal effect. An outline of the steps:
(§4)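 Viability after 48 h drug exposure was measured as ATP-dependent luminescence. Cells, 500 per well, sat at 37 °C under 5% CO2; DMSO wells set 100%, media-only wells 0%.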

Experiment [13] is described as follows: Quantitative High-Throughput drug screen in 47 multiple myeloma cell lines against the NCATS MIPE library collection: KMM1_JCRB cell viability assay (AID 1918960). Also: nearly all actives have a fitted effect of over 30% in size. Also: potency is read from the fitted curve at half-maximal effect. An outline of the steps: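 Myeloma cells, 500 per well, were exposed to MIPE 4.0 drugs by pin transfer for 48 h at 37 °C, 5% CO2. Viability was read as ATP luminescence with CellTiter-Glo, normalised to DMSO-only (100%) and medium-only (0%) wells.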

Experiment [14] in a line: Quantitative High-Throughput drug screen in 47 multiple myeloma cell lines against the NCATS MIPE library collection: KMS12BM_JCRB cell viability assay (AID 1918971). Also: nearly all actives have a fitted effect of over 35% in size. Also: potency is read from the fitted curve at half-maximal effect. An outline of the steps:
as §3

The nature of experiment [15]: Quantitative High-Throughput drug screen in 47 multiple myeloma cell lines against the NCATS MIPE library collection: MOLP8_DSMZ cell viability assay (AID 1918977). Also: nearly all actives have a fitted effect of over 45% in size. Also: potency is read from the fitted curve at half-maximal effect. An outline of the steps: as §4
Experiment [16] is described as follows: Quantitative High-Throughput drug screen in 47 multiple myeloma cell lines against the NCATS MIPE library collection: OCIMY1_PLB cell viability assay (AID 1918979). Also: nearly all actives have a fitted effect of over 35% in size. In outline: as §4
Experiment [17] is described as follows: Quantitative High-Throughput drug screen in 47 multiple myeloma cell lines against the NCATS MIPE library collection: Karpas417_ECACC cell viability assay (AID 1918961). Also: potency is read from the fitted curve at half-maximal effect. The conditions noted are these: Karpas417 myeloma viability, CellTiter-Glo ATP luminescence, 48 h; viability (% of DMSO): at 45.8 µM (top of the series). An outline of the steps: as §3
Background: ATP-based viability assays read luminescence as a measure of living cells.

Experiment [18] can be described thus: Quantitative High-Throughput drug screen in 47 multiple myeloma cell lines against the NCATS MIPE library collection: MMM1_PLB cell viability assay (AID 1918976). In outline: as §4
The nature of experiment [19]: Quantitative High-Throughput drug screen in 47 multiple myeloma cell lines against the NCATS MIPE library collection: KMS21BM_JCRB cell viability assay (AID 1918974). Also: potency is read from the fitted curve at half-maximal effect. The settings on record: ATP luminescence, 48 h; viability: at 45.8 µM (top of the series). An outline of the steps:
as §2

Each structure is given as a SMILES string. Inconclusive results are not listed. Active and inactive are the calls of the source. Calls follow the shape of the dose curve; as a rule, active = well fitted curve in the direction sought with a large enough effect; inconclusive = small, poorly fitted or top-dose-only effect, or another doubt; inactive = no such curve, though single readings can be large; an effect the other way counts as inactive or inconclusive.

For the compound `Cc1cnn(C)c1C(=O)Nc1cc(Nc2ccc3c(C=Cc4ccccn4)n[nH]c3c2)ccc1F`, the Potency in experiment [1] is 20.9 µM (active); in [2], 18.7 µM (active); in [3], 5.26 µM (active); in experiment [4], 10.5 µM (active); in experiment [5], 4.18 µM (active); in experiment [6] it was 23.5 µM (active). For the same compound, the Potency in experiment [7] is 8.33 µM (active); in [8], 4.69 µM (active); in experiment [9] it was 2.64 µM (active); in experiment [10] it was 2.96 µM (active); in experiment [11], 33.2 µM (active); in experiment [12], 14.8 µM (active).

On to `CCCNS(=O)(=O)Nc1ncnc(OCCOc2ncc(Br)cn2)c1-c1ccc(Br)cc1`, for which the Potency entry in experiment [13], in [2], in experiment [3], in experiment [4], in [5] and in experiment [7] was “inactive” throughout. For the same compound, the Potency entry in experiment [9], in [14], in [10], in experiment [15], in experiment [12] and in [16] was “inactive” in each case.

Consider `Cc1cnc(NC(=O)Nc2cc(Br)c(C)cc2OC[C@@H]2CNCCO2)cn1`, for which the Potency in [13] is 0.743 µM (active); in experiment [2] it was 20.9 µM (active); in experiment [3], 0.935 µM (active); in [4], 1.05 µM (active); in experiment [5], 0.469 µM (active); in experiment [6] it was 18.7 µM (active). Moreover, the Potency in experiment [7] was 5.9 µM (active); in [8] it was 16.6 µM (active); in [14] it was 9.35 µM (active); in experiment [10] it was 0.833 µM (active); in [18] it was 18.7 µM (active); in experiment [15], 4.69 µM (active). In experiment [12], the Potency is 7.43 µM (active). For the same compound, the viability (% of DMSO) in experiment [17] was 73.4% (active).

`c1ccc2c(Oc3nc(Nc4ccc(N5CCOCC5)cc4)c4ncn(C5CCCCC5)c4n3)cccc2c1`: the Potency entry in experiment [1], in [7] and in experiment [15] was “inactive” each time. Besides, the Potency in experiment [3] is 18.7 µM (active); in [18], 13.2 µM (active).

In the case of `CC(C)c1cnn2c(NCc3ccccc3)cc(NCCCCCCN)nc12`, the Potency in [13] was 16.6 µM (active); in experiment [3] it was 20.9 µM (active); in experiment [5], 26.4 µM (active); in [6], 23.5 µM (active); in experiment [9], 18.7 µM (active); in [14], 26.4 µM (active). Further, the Potency in experiment [10] was 18.7 µM (active); in experiment [19] it was 23.5 µM (active); in experiment [11], 14.8 µM (active); in experiment [18] it was 18.7 µM (active).

As for `Cc1ccc(-n2[nH]c(C)c(N=Nc3cccc(-c4cccc(C(=O)O)c4)c3O)c2=O)cc1C`, the Potency result in [13] and in experiment [10] was “inactive” throughout. The Potency was 13.2 µM (active) in experiment [4]; 23.5 µM (active) in experiment [5]; 20.9 µM (active) in experiment [7]; 23.5 µM (active) in experiment [14]; 20.9 µM (active) in experiment [18]; 23.5 µM (active) in experiment [15].

Consider `C#Cc1cccc(Nc2ncnc3cc(OCCOC)c(OCCO)cc23)c1`, for which the Potency is 4.69 µM (active) in [13]; 0.526 µM (active) in experiment [17]; 1.87 µM (active) in experiment [3]; 0.264 µM (active) in experiment [4]; 1.87 µM (active) in experiment [7]; 1.18 µM (active) in [8]. In addition, the Potency in experiment [9] was 0.0187 µM (active); in experiment [10], 1.48 µM (active).
